# The panel holds about 79,000 compounds, 15% with a hit somewhere; the sample as a whole holds those more often. Values without a mark were called inactive. The source made the active and inactive calls. Cut-off read from the data, not from the text of the source: active = growth inhibition above about 70%; inactive = the rest.
# Legend:
# [1] = NCI Yeast Anticancer Drug Screen. Data for the rad52 strain (AID 147);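 note: 0% = growth of vehicle-treated control cultures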; conditions: S. cerevisiae rad52 mutant growth inhibition, active compounds read high
# In short: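 Here a repair-compromised yeast strain receives each compound; its growth is then quantified and normalised to vehicle-only controls.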
# [2] = NCI Yeast Anticancer Drug Screen. Data for the wt1 strain (AID 149);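 note: 0% = growth of vehicle-treated wt1 cultures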; conditions: S. cerevisiae wt1 strain (SPY 50644) growth inhibition, active compounds read high
# In short: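 Growth inhibition read against vehicle controls after compound exposure of the wt1 yeast strain.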
# [3] = NCI Yeast Anticancer Drug Screen. Data for the rad50EPP+ strain (AID 151);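 note: 0% = growth of vehicle-treated control cultures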; conditions: S. cerevisiae rad50 mutant strain, active compounds read high
# In short: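 Read-out is yeast growth inhibition relative to vehicle; cells used were the rad50EPP+ strain.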
# [4] = NCI Yeast Anticancer Drug Screen. Data for the rad50 strain (AID 155);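 note: 0% = growth of vehicle-only cultures of the same strain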; conditions: S. cerevisiae rad50 strain growth inhibition, active compounds read high
# In short: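 Readout: growth inhibition relative to vehicle-treated cultures. Compound exposure was carried out in a genetically defined yeast strain deficient in DNA damage repair.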
# [5] = NCI Yeast Anticancer Drug Screen. Data for the mec2-1 strain (AID 157); conditions: S. cerevisiae mec2-1 strain, active compounds read high
# In short: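 Using mec2-1 yeast: add compound, measure growth, express inhibition versus vehicle-treated cultures.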
# [6] = NCI Yeast Anticancer Drug Screen. Data for the rad14 strain (AID 159);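 note: 0% = growth of vehicle-treated control cultures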; conditions: S. cerevisiae rad14 strain growth inhibition, active compounds read high
# In short: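 Growth inhibition vs vehicle controls; genetically altered yeast strain (DNA damage repair defect) treated with test compounds.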
# [7] = NCI Yeast Anticancer Drug Screen. Data for the sgs1 mgt1 strain (AID 161);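 note: 0% = growth of cultures given vehicle only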; conditions: S. cerevisiae sgs1 mgt1 strain, active compounds read high
# In short: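 Yeast cells carrying a defined DNA-repair defect were exposed to test compounds. Growth inhibition was measured relative to vehicle-treated controls.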
# [8] = NCI Yeast Anticancer Drug Screen. Data for the CLN2oe strain (AID 163);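 note: 0% = growth of vehicle-only control cultures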; conditions: S. cerevisiae CLN2oe strain, active compounds read high
# In short: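 Whole-cell yeast growth assay. A strain engineered for altered cell-cycle control received compound, and inhibition relative to vehicle-treated cultures was recorded.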
# [9] = NCI Yeast Anticancer Drug Screen. Data for the cln2 rad14 strain (AID 165);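 note: 0% = growth equal to vehicle treated cultures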; conditions: S. cerevisiae cln2 rad14 strain, active compounds read high
# In short: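 Yeast strain cln2 rad14, bearing defects in cell cycle control and DNA repair, serves as the test system; values reflect growth inhibition compared with vehicle.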
# [10] = NCI Yeast Anticancer Drug Screen. Data for the bub3 strain (AID 167); conditions: S. cerevisiae bub3 mutant strain, active compounds read high
# In short: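 Readout: yeast growth inhibition, expressed relative to vehicle-only wells. The test organism is a mutant strain from a panel with lesions in DNA repair or checkpoint genes.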
# [11] = NCI Yeast Anticancer Drug Screen. Data for the wt2 strain (AID 169);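 note: 0% = growth of vehicle-treated yeast cultures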; conditions: S. cerevisiae wt2 strain growth inhibition, active compounds read high
# In short: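 Treated yeast vs. vehicle-treated yeast: growth inhibition determined.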
# [12] = NCI Yeast Anticancer Drug Screen. Data for the mlh1 strain (AID 171);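 note: 0% = growth of vehicle-treated control cultures of the same strain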; conditions: S. cerevisiae mlh1 strain growth inhibition, active compounds read high
# In short: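 A yeast strain with a defined genetic lesion serves as the test organism. Cultures receive compound or vehicle, and growth is measured.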
# [13] = NCI Yeast Anticancer Drug Screen. Data for the sgs1 strain (AID 173);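 note: 0% = growth of vehicle-only control cultures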; conditions: S. cerevisiae sgs1 mutant, active compounds read high
# In short: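 A genetically defined yeast mutant is incubated with the test compound, and its growth is compared to that of the same strain given vehicle.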
# [14] = NCI Yeast Anticancer Drug Screen. Data for the mlh1 rad18 strain (AID 175); conditions: S. cerevisiae mlh1 rad18 strain growth inhibition, active compounds read high
# In short: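 Steps: expose repair-defective yeast to compound; measure growth; express inhibition against vehicle-treated controls.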
# [15] = NCI Yeast Anticancer Drug Screen. Data for the rad18 strain (AID 177); conditions: S. cerevisiae rad18 mutant growth inhibition, active compounds read high
# In short: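 Measured value is growth inhibition of a yeast strain bearing a DNA repair alteration, referenced to vehicle-treated cells.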
# [16] = at 5.0 µM (retest, dose inferred, filed as 0.5)
# [17] = at 50.0 µM (retest, dose inferred, filed as 5.0)
smiles,measurement,setting,value
Clc1cc(Cc2ccc(N=C/C=C/c3ccccc3)c(Cl)c2)ccc1N=C/C=C\c1ccccc1,growth inhibition,[1]; at 1.2 µM,11%
same,growth inhibition,[1]; at 3.7 µM,-1%
same,growth inhibition,[1]; at 11.0 µM,4%
same,growth inhibition,[1]; at 33.0 µM,9%
same,growth inhibition,[1]; at 100.0 µM,30%
same,growth inhibition,[2]; at 1.2 µM,-5%
same,growth inhibition,[2]; at 3.7 µM,-4%
same,growth inhibition,[2]; at 11.0 µM,-5%
same,growth inhibition,[2]; at 33.0 µM,1%
same,growth inhibition,[2]; at 100.0 µM,14%
same,growth inhibition,[3]; at 1.2 µM,18%
same,growth inhibition,[3]; at 3.7 µM,-4%
same,growth inhibition,[3]; at 11.0 µM,15%
same,growth inhibition,[3]; at 33.0 µM,15%
same,growth inhibition,[3]; at 100.0 µM,21%
same,growth inhibition,[4]; at 1.2 µM,13%
same,growth inhibition,[4]; at 3.7 µM,3%
same,growth inhibition,[4]; [16],100% (active)
same,growth inhibition,[4]; at 11.0 µM,8%
same,growth inhibition,[4]; at 33.0 µM,5%
same,growth inhibition,[4]; [17],100% (active)
same,growth inhibition,[4]; at 50.0 µM,71.3% (active)
same,growth inhibition,[4]; at 100.0 µM,32%
same,growth inhibition,[5]; at 1.2 µM,17%
same,growth inhibition,[5]; at 3.7 µM,20%
same,growth inhibition,[5]; [16],100% (active)
same,growth inhibition,[5]; at 11.0 µM,9%
same,growth inhibition,[5]; at 33.0 µM,-11%
same,growth inhibition,[5]; [17],99% (active)
same,growth inhibition,[5]; at 50.0 µM,33.1%
same,growth inhibition,[5]; at 100.0 µM,19%
same,growth inhibition,[6]; at 1.2 µM,-8%
same,growth inhibition,[6]; at 3.7 µM,-20%
same,growth inhibition,[6]; at 11.0 µM,-14%
same,growth inhibition,[6]; at 33.0 µM,-19%
same,growth inhibition,[6]; at 100.0 µM,19%
same,growth inhibition,[7]; [16],-23%
same,growth inhibition,[7]; [17],88% (active)
same,growth inhibition,[7]; at 50.0 µM,62.7%
same,growth inhibition,[8]; at 1.2 µM,-3%
same,growth inhibition,[8]; at 3.7 µM,-18%
same,growth inhibition,[8]; at 11.0 µM,-20%
same,growth inhibition,[8]; at 33.0 µM,-31%
same,growth inhibition,[8]; at 100.0 µM,3%
same,growth inhibition,[9]; [16],14%
same,growth inhibition,[9]; [17],74% (active)
same,growth inhibition,[9]; at 50.0 µM,58.8%
same,growth inhibition,[10]; at 1.2 µM,-12%
same,growth inhibition,[10]; at 3.7 µM,1%
same,growth inhibition,[10]; [16],30%
same,growth inhibition,[10]; at 11.0 µM,-9%
same,growth inhibition,[10]; at 33.0 µM,-9%
same,growth inhibition,[10]; [17],86% (active)
same,growth inhibition,[10]; at 50.0 µM,54.1%
same,growth inhibition,[10]; at 100.0 µM,-7%
same,growth inhibition,[11]; at 1.2 µM,-11%
same,growth inhibition,[11]; at 3.7 µM,-17%
same,growth inhibition,[11]; at 11.0 µM,-8%
same,growth inhibition,[11]; at 33.0 µM,4%
same,growth inhibition,[11]; at 100.0 µM,26%
same,growth inhibition,[12]; at 1.2 µM,-16%
same,growth inhibition,[12]; at 3.7 µM,-9%
same,growth inhibition,[12]; at 11.0 µM,-17%
same,growth inhibition,[12]; at 33.0 µM,-10%
same,growth inhibition,[12]; at 100.0 µM,12%
same,growth inhibition,[13]; at 1.2 µM,12%
same,growth inhibition,[13]; at 3.7 µM,7%
same,growth inhibition,[13]; at 11.0 µM,8%
same,growth inhibition,[13]; at 33.0 µM,8%
same,growth inhibition,[13]; at 100.0 µM,41%
same,growth inhibition,[14]; [16],100% (active)
same,growth inhibition,[14]; [17],100% (active)
same,growth inhibition,[14]; at 50.0 µM,64.7%
same,growth inhibition,[15]; at 1.2 µM,1%
same,growth inhibition,[15]; at 3.7 µM,-11%
same,growth inhibition,[15]; at 11.0 µM,-20%
same,growth inhibition,[15]; at 33.0 µM,-25%
same,growth inhibition,[15]; at 100.0 µM,24%
COC(=O)c1n[nH]c(C)c1N=NN(C)CCC#N,growth inhibition,[1]; at 1.2 µM,46%
same,growth inhibition,[1]; at 3.7 µM,91% (active)
same,growth inhibition,[1]; at 11.0 µM,97% (active)
same,growth inhibition,[1]; at 33.0 µM,98% (active)
same,growth inhibition,[1]; at 100.0 µM,99% (active)
same,growth inhibition,[2]; at 1.2 µM,-6%
same,growth inhibition,[2]; at 3.7 µM,-5%
same,growth inhibition,[2]; at 11.0 µM,97% (active)
same,growth inhibition,[2]; at 33.0 µM,99% (active)
same,growth inhibition,[2]; at 100.0 µM,99% (active)
same,growth inhibition,[3]; at 1.2 µM,26%
same,growth inhibition,[3]; at 3.7 µM,77% (active)
same,growth inhibition,[3]; at 11.0 µM,95% (active)
same,growth inhibition,[3]; at 33.0 µM,97% (active)
same,growth inhibition,[3]; at 100.0 µM,99% (active)
same,growth inhibition,[4]; at 1.2 µM,18%
same,growth inhibition,[4]; at 3.7 µM,81% (active)
same,growth inhibition,[4]; [16],69%
same,growth inhibition,[4]; at 11.0 µM,96% (active)
same,growth inhibition,[4]; at 33.0 µM,98% (active)
same,growth inhibition,[4]; [17],96% (active)
same,growth inhibition,[4]; at 50.0 µM,98.5% (active)
same,growth inhibition,[4]; at 100.0 µM,99% (active)
same,growth inhibition,[5]; at 1.2 µM,2%
same,growth inhibition,[5]; at 3.7 µM,3%
same,growth inhibition,[5]; [16],-31%
same,growth inhibition,[5]; at 11.0 µM,99% (active)
same,growth inhibition,[5]; at 33.0 µM,99% (active)
same,growth inhibition,[5]; [17],98% (active)
same,growth inhibition,[5]; at 50.0 µM,99.2% (active)
same,growth inhibition,[5]; at 100.0 µM,99% (active)
same,growth inhibition,[6]; at 1.2 µM,1%
same,growth inhibition,[6]; at 3.7 µM,11%
same,growth inhibition,[6]; at 11.0 µM,72% (active)
same,growth inhibition,[6]; at 33.0 µM,99% (active)
same,growth inhibition,[6]; at 100.0 µM,99% (active)
same,growth inhibition,[7]; [16],-11%
same,growth inhibition,[7]; [17],96% (active)
same,growth inhibition,[7]; at 50.0 µM,98.8% (active)
same,growth inhibition,[8]; at 1.2 µM,-2%
same,growth inhibition,[8]; at 3.7 µM,-3%
same,growth inhibition,[8]; at 11.0 µM,95% (active)
same,growth inhibition,[8]; at 33.0 µM,99% (active)
same,growth inhibition,[8]; at 100.0 µM,99% (active)
same,growth inhibition,[9]; [16],-41%
same,growth inhibition,[9]; [17],98% (active)
same,growth inhibition,[9]; at 50.0 µM,97.8% (active)
same,growth inhibition,[10]; at 1.2 µM,-21%
same,growth inhibition,[10]; at 3.7 µM,-16%
same,growth inhibition,[10]; [16],-71%
same,growth inhibition,[10]; at 11.0 µM,80% (active)
same,growth inhibition,[10]; at 33.0 µM,99% (active)
same,growth inhibition,[10]; [17],97% (active)
same,growth inhibition,[10]; at 50.0 µM,99% (active)
same,growth inhibition,[10]; at 100.0 µM,98% (active)
same,growth inhibition,[11]; at 1.2 µM,0%
same,growth inhibition,[11]; at 3.7 µM,11%
same,growth inhibition,[11]; at 11.0 µM,99% (active)
same,growth inhibition,[11]; at 33.0 µM,99% (active)
same,growth inhibition,[11]; at 100.0 µM,99% (active)
same,growth inhibition,[12]; at 1.2 µM,7%
same,growth inhibition,[12]; at 3.7 µM,0%
same,growth inhibition,[12]; at 11.0 µM,98% (active)
same,growth inhibition,[12]; at 33.0 µM,99% (active)
same,growth inhibition,[12]; at 100.0 µM,99% (active)
same,growth inhibition,[13]; at 1.2 µM,15%
same,growth inhibition,[13]; at 3.7 µM,70% (active)
same,growth inhibition,[13]; at 11.0 µM,99% (active)
same,growth inhibition,[13]; at 33.0 µM,99% (active)
same,growth inhibition,[13]; at 100.0 µM,99% (active)
same,growth inhibition,[14]; [16],-49%
same,growth inhibition,[14]; [17],97% (active)
same,growth inhibition,[14]; at 50.0 µM,98.8% (active)
same,growth inhibition,[15]; at 1.2 µM,16%
same,growth inhibition,[15]; at 3.7 µM,68%
same,growth inhibition,[15]; at 11.0 µM,95% (active)
same,growth inhibition,[15]; at 33.0 µM,98% (active)
same,growth inhibition,[15]; at 100.0 µM,99% (active)
